Consider four compounds from PubChem BioAssay (NCATS).

Records with an inconclusive call do not appear. The source made the active and inactive calls. Calls come from the whole dose curve; as a rule, active = well fitted inhibition curve with a large enough effect; inconclusive = small, poorly fitted or top-dose-only effect; inactive = flat fitted curve, though single readings scatter.
Potency is the fitted concentration of half-maximal effect.

Test system in one assay: not listed separately
Nature of the assay: qHTS profiling for inhibitors of Plasmodium falciparum proliferation (AID 504749).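 For activity, negative = inhibition: 0% = DMSO vehicle and full inhibition = artemisinin control.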 Note: nearly all actives have a fitted effect of over 60% in size. Particulars: P. falciparum in erythrocytes, SYBR Green DNA, 72 h; at 28.7 µM (top of the series); parasite line A. The method, boiled down:
(§1)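 Three-day growth assay of blood-stage parasites in erythrocytes (0.3% parasitemia, 2.5% hematocrit) at 37 C, 5% CO2, quantified by SYBR Green DNA staining after overnight detergent lysis.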
On to `CN1CC(=O)N2C(Cc3c([nH]c4ccccc34)[C@H]2c2ccc3c(c2)OCO3)C1=O` (stereo partly drawn), for which the activity, negative = inhibition was 3.25% (inactive).

For the compound `CC(C)CN(C[C@@H](O)[C@H](Cc1ccccc1)NC(=O)O[C@H]1CO[C@H]2OCC[C@H]21)S(=O)(=O)c1ccc(N)cc1`, the activity, negative = inhibition was 1% (inactive).

In the case of `O=C1C(CCC(O)c2ccc(F)cc2)C(c2ccc(O)cc2)N1c1ccc(F)cc1` (stereo not drawn), the activity, negative = inhibition was 3.97% (inactive).

The assay is the same for the next values; noted with them: P. falciparum in erythrocytes, SYBR Green DNA, 72 h; at 28.7 µM (top of the series); parasite line B.
With `CN1CC(=O)N2C(Cc3c([nH]c4ccccc34)[C@H]2c2ccc3c(c2)OCO3)C1=O` (stereo partly drawn), the activity, negative = inhibition is 5.31% (inactive).

Take `CC(C)CN(C[C@@H](O)[C@H](Cc1ccccc1)NC(=O)O[C@H]1CO[C@H]2OCC[C@H]21)S(=O)(=O)c1ccc(N)cc1`: the activity, negative = inhibition is -15.6% (inactive).

As to `O=C1C(CCC(O)c2ccc(F)cc2)C(c2ccc(O)cc2)N1c1ccc(F)cc1` (stereo not drawn), the activity, negative = inhibition is 8.1% (inactive).

In the next assay the test system is 3D7. The assay is described as above. Particulars: P. falciparum in erythrocytes, SYBR Green DNA, 72 h; series mostly up to 28.7 µM; activity, negative = inhibition: at the top concentration. The method, boiled down:
as §1
Take `COc1c(C)c2c(c(O)c1CC=C(C)CCC(=O)OCCN1CCOCC1)C(=O)OC2`: the Potency was 11.2 µM (active).

As to `CN1CC(=O)N2C(Cc3c([nH]c4ccccc34)[C@H]2c2ccc3c(c2)OCO3)C1=O` (stereo partly drawn), the “activity, negative = inhibition” value is -0.933% (inactive).

As for `CC(C)CN(C[C@@H](O)[C@H](Cc1ccccc1)NC(=O)O[C@H]1CO[C@H]2OCC[C@H]21)S(=O)(=O)c1ccc(N)cc1`, the “activity, negative = inhibition” value was -1.53% (inactive).

In the case of `O=C1C(CCC(O)c2ccc(F)cc2)C(c2ccc(O)cc2)N1c1ccc(F)cc1` (stereo not drawn), the “activity, negative = inhibition” value is -1.33% (inactive).

A further assay concerns 7G8. Described as above. Particulars: P. falciparum in erythrocytes, SYBR Green DNA, 72 h; series mostly up to 28.7 µM; activity, negative = inhibition: at the top concentration. The method in brief: as §1
With `COc1c(C)c2c(c(O)c1CC=C(C)CCC(=O)OCCN1CCOCC1)C(=O)OC2`, the Potency was 4.47 µM (active).

As to `CN1CC(=O)N2C(Cc3c([nH]c4ccccc34)[C@H]2c2ccc3c(c2)OCO3)C1=O` (stereo partly drawn), the Potency was 10 µM (active).

With `CC(C)CN(C[C@@H](O)[C@H](Cc1ccccc1)NC(=O)O[C@H]1CO[C@H]2OCC[C@H]21)S(=O)(=O)c1ccc(N)cc1`, the Potency is 12.6 µM (active).

Turning to `O=C1C(CCC(O)c2ccc(F)cc2)C(c2ccc(O)cc2)N1c1ccc(F)cc1` (stereo not drawn), the “activity, negative = inhibition” value was -27.4% (inactive).

In the next assay the test system is AA1029. The assay is described as above. Conditions: P. falciparum in erythrocytes, SYBR Green DNA, 72 h; series mostly up to 28.7 µM; activity, negative = inhibition: at the top concentration. The method in brief:
as §1
Consider `COc1c(C)c2c(c(O)c1CC=C(C)CCC(=O)OCCN1CCOCC1)C(=O)OC2`, for which the Potency was 10 µM (active).

Turning to `CN1CC(=O)N2C(Cc3c([nH]c4ccccc34)[C@H]2c2ccc3c(c2)OCO3)C1=O` (stereo partly drawn), the “activity, negative = inhibition” value was -11.4% (inactive).

As to `CC(C)CN(C[C@@H](O)[C@H](Cc1ccccc1)NC(=O)O[C@H]1CO[C@H]2OCC[C@H]21)S(=O)(=O)c1ccc(N)cc1`, the “activity, negative = inhibition” value is -20.4% (inactive).

For the compound `O=C1C(CCC(O)c2ccc(F)cc2)C(c2ccc(O)cc2)N1c1ccc(F)cc1` (stereo not drawn), the “activity, negative = inhibition” value is 3.55% (inactive).
